This note sets out measurements from PubChem BioAssay (NCATS).

Several values for one entry are separate records, joined by “and”; a condition that tells them apart may be missing. Equal entries are not always repeated. Inconclusive results are not listed. Where a structure was tested more than once in an assay, its records may differ in their call. Activity calls are given as the source filed them. Unless noted, calls come from the whole dose curve; as a rule, active = well fitted curve in the direction sought with a large enough effect; inconclusive = small, poorly fitted or top-dose-only effect, or another doubt; inactive = no such curve, though single readings can be large; an effect the other way counts as inactive or inconclusive.

Experiment [1] in a line: Identifying Small Molecule Inhibitors of Pancreatic Cancer Stem Cells (A2780, Spheroid) (AID 1259357).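 Note: compound exposure lasted 48 h before the ATP luminescence read.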 The source says: (§1) Progenitor-like cancer cells, often referred to as cancer stem cells (CSC), are believed to be the drivers of therapeutic resistance and rapid recurrence. CSCs are postulated to reside in specific niches characterized by low oxygen tension, limited nutrient supply, and high redox load. Selectively targeting CSC, alone or in combination with cytotoxic agents, as a means to produce durable remissions is an appealing concept. Modeling these cells in in vitro setting is an important step in finding new therapies and/or targets. Multiple reports highlight that forcing cells in culture into 3-dimensionaly architectures (spheroids) re-establishes key progenitor-like transcriptional signatures. Pancreatic cancer is among the diseases with the most dismal outlook which is driven, largely, by recurance following front-line therapies. […]
(§2) Multicellular tumor spheroids from Panc1, MiaPaCa-2, and the primary low-passage tissue culture line SB.06 were seeded in stem cell media (SCM) in nonadherent 6-well plates coated with hydrogel (Corning Life Sciences, Chelmsford, Mass) and pancreatic spheres generated for 14 days before screening. […] Plates were incubated at room temperature for 10 minutes prior to reading the luminescence on the Viewlux (PerkinElmer). […]

The nature of experiment [2]: Identifying Small Molecule Inhibitors of Pancreatic Cancer Stem Cells (SN12C, Adherent) (AID 1259358).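 Note: cell survival measured after 48 h of compound exposure.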
Text: as §1, §2

Experiment [3] in a line: Identifying Small Molecule Inhibitors of Pancreatic Cancer Stem Cells (SN12C, Spheroid) (AID 1259360). In outline:
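Monolayer and spheroid cultures are compared. Spheroids form over 14 days in stem cell medium on hydrogel-coated low-attachment plates, then are exposed to compound for 48 h before CellTiter-Glo luminescence.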

A short description of experiment [4]: Identifying Small Molecule Inhibitors of Pancreatic Cancer Stem Cells (A278, Adherent) (AID 1259361).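 Note: viability read after 48 h compound exposure; nearly all actives have a fitted effect of over 35% in size.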 In short, it runs like this:
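Luminescent ATP readout (CellTiter-Glo) quantifies surviving cells after a 48 h drug incubation. Normalization uses DMSO wells as no inhibition and media-only wells as full inhibition; bortezomib served as positive control.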

Experiment [5] can be described thus: P-glycoprotein substrates identified in KB-8-5-11 adenocarcinoma cell line, qHTS therapeutic library screen (AID 1346987). Note: nearly all actives have a fitted effect of over 65% in size. Note: potency is the fitted concentration of half-maximal effect. In short, it runs like this: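 KB-8-5-11, a colchicine-selected P-gp-overexpressing KB-3-1 subline, was grown without colchicine for the assay. Cells were seeded at 500 cells/well, dosed in concentration-response and incubated 72 h at 37 degree C, 5% CO2. Viability was read by CellTiter-Glo luminescence.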

The nature of experiment [6]: Natriuretic polypeptide receptor (hNpr1) antagonism - Pilot counterscreen GloSensor control cell line (AID 1347045; calls by dose curve; note: series mostly up to about 38 µM). In outline: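 HEK293 cGMP GloSensor cells preloaded 2 h with 2% GloSensor reagent, then compound 30 min before baseline luminescence read. Stimulated with 50 uM sodium nitroprusside, 20 min at room temperature, then read again; counterscreen for Npr1 antagonism.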

Experiment [7] concerns the target Atrial natriuretic peptide receptor 1 (Homo sapiens) (UniProt P16066). Description: Natriuretic polypeptide receptor (hNpr1) antagonism - Pilot screen (AID 1347049; calls by dose curve;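 note: agonist-evoked cGMP luminescence read 20 min after hNppA addition; series mostly up to about 58 µM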). In outline:
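HEK293 cells co-expressing hNpr1 and the GloSensor pGS-40F cGMP luciferase sensor were preloaded with 2% GloSensor reagent for 2 h. Compounds were added for 30 min at room temperature, then cells were stimulated with 0.1 nM hNppA for 20 min before luminescence readout.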

Experiment [8] addresses Atrial natriuretic peptide receptor 2 (Homo sapiens) (UniProt P20594). Description: Natriuretic polypeptide receptor (hNpr2) antagonism - Pilot subtype selectivity assay (AID 1347050; calls by dose curve). As to the method:
F. Fan, B. F. Binkowski, B. L. Butler, P. F. Stecha, M. K. Lewis, K. V. Wood, Novel genetically encoded biosensors using firefly luciferase. ACS Chem Biol 3, 346-351 (2008).
PROTOCOL TABLE (as described by Inglese J, Shamu CE and Guy RK. 2007)
SEQUENCE No. (e.g., 1, 2, 3, etc.); […] (e.g., Cells, Incubation, Reagent, etc.); VALUE and DESCRIPTION.
1. Cells. Seed 1500 HEK293 cGMP-sensor cells expressing hNpr2 per well in 4uL into Greiner 1536-well white/solid bottom high base, TC plates.
2. Incubation. Incubate plated cells at 37C in 5% CO2, 95% RH overnight.
3. Reagent. Add 1uL per well GloSensor reagent from Promega (2% final concentration) or CO2 independent media vehicle control to respective columns of Greiner 1536-well plates.
4. Incubation. Incubate plated cells at ambient temperature for 2 h., protect from light.
5. Compounds. Library compounds and DMSO vehicle control added at 23nL per well, transferred by Pin Tool.
6. Incubation. Incubate plated cells for 30 min. at ambient temperature, protect from light.
7. Detector. GloSensor baseline pre-read luminescence measured using CCD-based camera (Viewlux).
8. Compound. Add 1uL of hNppC peptide to 1 nM final concentration to stimulate hNpr2 or CO2 independent media as vehicle control.
9. Incubation. Incubate treated cells at ambient temperature for 20 min., protect from light.
10. Detector. GloSensor post-hNppC luminescence measured using CCD-based camera (Viewlux).
NOTES (numbers refer to Sequence numbers above)
1. HEK293 cells expressing hNpr2 and GIP/pGS-40F were grown to 85-95% confluence (48-72 h) in T175 culture flasks (CO2 independent media supplemented with 10% FBS, 1% Pen/Strep antibiotics, and 1 ug/mL puromycin). Trypsinize and harvest cells from T175 culture flasks and filter through 40 um cell strainer. Cells counted with Invitrogen Countess (30,000,000 - 50,000,000 cells/flask). Cells diluted to a final concentration of 375 cells/uL in CO2 independent media and a Millipore multidrop used to dispense 1500 cells per well (4uL/well) into 9 x1536-well Greiner White/Solid bottom, high base tissue-culture treated (TC) plates and one Aurora 1536-well Black/Clear bottom, low base, TC plate (for visual inspection of cell health throughout the duration of the assay).
2. Cells incubated for 24 h. at 37C in 95% RH incubator with metal lid having gas-exchange holes.
3. Prepare GloSensor Reagent (Promega): Reconstitute GloSensor luciferase substrate by adding 8.2mL Hepes buffer to 250mg substrate, mix well, protect from light and stored at -80C. Prepare a fresh 12% GloSensor solution in CO2 independent supplemented plating media (see above). […]
7. Read cellular baseline GloSensor luminescence in presence of test library compounds on the ViewLux [Exposure = 10 s.; Gain = High; Speed = Slow; and Binning = 2X.] […]

Experiment [9] is described as follows: NS1 protein of Zika virus - qHTS assay to identify small molecule inhibitors in human HEK 293 cells (AID 1347053). Note: nearly all actives have a fitted effect of over 55% in size. Note: potency is the fitted concentration of half-maximal effect. In short, it runs like this:
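HEK 293; 20 h pre-culture, 37 C/5% CO2; cpd 1 h pre-infection; ZIKV MR766, MOI = 0.5, 24 h, 37 C; TR-FRET NS1 readout (two anti-NS1 Abs); norm. to no-virus vs infected.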
On the technique in general: Quantitative high-throughput screening tests each substance at several concentrations.

Sequence of Atrial natriuretic peptide receptor 1 (Homo sapiens) (P16066 whole entry, looked up): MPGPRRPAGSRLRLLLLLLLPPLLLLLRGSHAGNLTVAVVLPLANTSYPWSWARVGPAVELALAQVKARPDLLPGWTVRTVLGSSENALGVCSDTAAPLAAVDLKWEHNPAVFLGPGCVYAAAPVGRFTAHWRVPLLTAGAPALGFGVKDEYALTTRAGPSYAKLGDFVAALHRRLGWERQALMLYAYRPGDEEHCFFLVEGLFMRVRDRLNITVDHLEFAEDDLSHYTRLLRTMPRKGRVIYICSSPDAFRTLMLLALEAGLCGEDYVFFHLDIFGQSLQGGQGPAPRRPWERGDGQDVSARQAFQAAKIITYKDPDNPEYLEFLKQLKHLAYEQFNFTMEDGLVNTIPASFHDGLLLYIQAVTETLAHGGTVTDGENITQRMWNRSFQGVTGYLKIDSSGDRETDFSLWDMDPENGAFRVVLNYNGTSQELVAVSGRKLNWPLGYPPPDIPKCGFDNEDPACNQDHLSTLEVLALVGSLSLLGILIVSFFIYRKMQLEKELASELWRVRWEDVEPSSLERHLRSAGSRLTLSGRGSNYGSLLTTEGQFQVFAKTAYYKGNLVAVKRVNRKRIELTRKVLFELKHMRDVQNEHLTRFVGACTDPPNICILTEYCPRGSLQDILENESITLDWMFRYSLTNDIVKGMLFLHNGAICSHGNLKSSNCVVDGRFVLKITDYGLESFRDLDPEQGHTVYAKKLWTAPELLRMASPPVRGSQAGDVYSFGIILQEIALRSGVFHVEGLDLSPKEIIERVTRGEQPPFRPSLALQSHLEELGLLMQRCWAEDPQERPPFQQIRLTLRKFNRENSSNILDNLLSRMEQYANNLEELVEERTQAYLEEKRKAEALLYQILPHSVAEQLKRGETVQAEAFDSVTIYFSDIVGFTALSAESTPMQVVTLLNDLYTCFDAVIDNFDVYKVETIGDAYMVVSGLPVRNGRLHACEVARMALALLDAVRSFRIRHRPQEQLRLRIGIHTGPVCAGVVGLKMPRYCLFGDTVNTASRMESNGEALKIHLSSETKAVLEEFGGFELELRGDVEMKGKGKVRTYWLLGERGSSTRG
Sequence of Atrial natriuretic peptide receptor 2 (Homo sapiens) (P20594 whole entry, looked up): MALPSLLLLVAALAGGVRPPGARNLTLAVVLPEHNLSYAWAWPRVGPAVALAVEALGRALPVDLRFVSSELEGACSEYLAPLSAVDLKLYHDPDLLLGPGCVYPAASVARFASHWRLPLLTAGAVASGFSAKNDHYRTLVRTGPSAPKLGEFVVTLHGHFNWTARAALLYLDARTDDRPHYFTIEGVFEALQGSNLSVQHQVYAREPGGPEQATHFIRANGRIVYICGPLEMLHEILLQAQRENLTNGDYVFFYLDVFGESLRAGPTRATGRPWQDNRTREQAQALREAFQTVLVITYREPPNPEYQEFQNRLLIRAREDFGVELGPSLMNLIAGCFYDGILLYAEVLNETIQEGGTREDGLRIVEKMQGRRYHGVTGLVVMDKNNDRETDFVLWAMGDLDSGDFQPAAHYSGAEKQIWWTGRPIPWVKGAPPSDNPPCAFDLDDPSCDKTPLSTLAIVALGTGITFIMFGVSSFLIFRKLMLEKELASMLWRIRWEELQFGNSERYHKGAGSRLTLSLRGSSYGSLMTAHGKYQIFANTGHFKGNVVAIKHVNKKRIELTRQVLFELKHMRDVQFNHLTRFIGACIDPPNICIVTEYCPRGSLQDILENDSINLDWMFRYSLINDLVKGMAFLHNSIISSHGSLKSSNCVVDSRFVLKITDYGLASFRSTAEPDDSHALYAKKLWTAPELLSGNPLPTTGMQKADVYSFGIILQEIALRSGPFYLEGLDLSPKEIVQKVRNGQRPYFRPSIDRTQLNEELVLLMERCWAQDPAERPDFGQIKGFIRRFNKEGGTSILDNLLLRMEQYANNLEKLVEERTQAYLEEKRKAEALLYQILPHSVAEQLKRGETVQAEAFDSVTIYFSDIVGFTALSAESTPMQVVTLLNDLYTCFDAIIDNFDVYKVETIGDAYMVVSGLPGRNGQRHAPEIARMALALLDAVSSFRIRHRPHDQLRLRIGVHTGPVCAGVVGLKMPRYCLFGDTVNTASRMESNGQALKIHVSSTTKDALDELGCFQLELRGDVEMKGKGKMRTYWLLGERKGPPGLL

For `O=C(O)c1nn(Cc2ccc(Cl)cc2Cl)c2ccccc12`, the result in [1], in [2], in experiment [3], in experiment [4], in [6] and in experiment [7] was inactive. The compound was classed as inactive in experiment [8]. For the same compound, the Potency entry in experiment [5] and in experiment [9] was “inactive” in each case.

In the case of `Oc1ccc([C@H]2CNCc3c2ccc(O)c3O)cc1O`, the Potency entry in [5] and in experiment [9] was “inactive” in each case.

Turning to `C[C@@H]1C[C@@H]([C@H](O)CC2CC(=O)NC(=O)C2)C(=O)[C@@H](C)C1`, the Potency is 2.31 µM (active) and 590 nM (active) in experiment [5]; “inactive and 93.5 nM (active)” in [9].

As for `COc1ccc(C(=O)N2CCCC2=O)cc1`, the Potency result in experiment [5] and in experiment [9] was “inactive” each time. Also, the compound was classed as inactive in experiment [6], in [7] and in experiment [8].

As to `COc1ccc2[nH]cc(CCN(C(C)C)C(C)C)c2c1`, the Potency entry in experiment [5] and in [9] was “inactive” each time.

For the compound `ClC1=C(Cl)C2(Cl)C(CBr)CC1(Cl)C2(Cl)Cl` (stereo unspecified), the Potency entry in experiment [5] and in [9] was “inactive” each time.

As to `CN(C)CCc1c[nH]c2ccc(O)cc12`, the Potency entry in [5] is “inactive”.

Consider `NC(=O)OCCCc1ccccc1`, for which the Potency result in experiment [5] and in experiment [9] was “inactive” throughout.

On to `CCCCCCCCCCCC[N+](C)(C)CCOc1ccccc1`, for which, in experiment [5], the Potency result was “inactive”.

On to `CCCCC1C(=O)NC(=O)N(C2CCCCC2)C1=O` (stereo unspecified), for which the Potency result in experiment [5] was “inactive”.

On to `NC(=O)CN1CCCC1=O`, for which the Potency result in [5] and in experiment [9] was “inactive” in each case. Besides, the compound was classed as inactive in experiment [6], in [7] and in experiment [8].

For `Cc1c(Cl)c(=O)oc2cc(OP(=O)(OCCCl)OCCCl)ccc12`, the Potency in experiment [5] is 6.51 µM (active). Further, the Potency result in [9] was “inactive”.

Regarding `OC(O)C(Cl)(Cl)Cl`, the Potency result in experiment [5] and in experiment [9] was “inactive” throughout.

With `COc1cc(CC(C)N)c(OC)cc1Br` (stereo unspecified), the Potency entry in experiment [5] and in experiment [9] was “inactive” in each case.

`C[N+](C)(C)CCOC(=O)C(O)(c1ccccc1)c1ccccc1`: the Potency entry in experiment [5] and in experiment [9] was “inactive” each time.

Take `CCCC[N+]1(C)[C@@H]2CC(OC(=O)[C@H](CO)c3ccccc3)C[C@H]1[C@@H]1O[C@@H]12` (stereo partly specified): the Potency result in experiment [5] and in experiment [9] was “inactive” in each case.

As to `CN(C)CCc1c[nH]c2ccccc12`, the Potency result in [5] and in experiment [9] was “inactive” throughout.

As for `COc1ccc(CN2CCNCC2)c(OC)c1OC`, the Potency result in experiment [5] and in experiment [9] was “inactive” throughout.

On to `Cc1nnc2n1-c1sc(CCc3ccc(CC(C)C)cc3)cc1C(c1ccccc1Cl)=NC2C` (stereo unspecified), for which the Potency in experiment [5] is 14.6 µM (active). Moreover, the Potency entry in experiment [9] was “inactive”.

For the compound `CCOC(=O)c1ncn2c1CN(C)C(=O)c1c(I)cccc1-2`, the Potency result in experiment [5] and in [9] was “inactive” in each case.

As to `O=c1n(Cl)c(=O)n(Cl)c(=O)n1Cl`, the Potency entry in [5] and in experiment [9] was “inactive” each time.

As for `C[C@H]1CNCCc2ccc(Cl)cc21`, the Potency entry in [5] and in experiment [9] was “inactive” each time.

For `CC[C@H]1C[C@@H]2C[C@H]3c4[nH]c5ccc(OC)cc5c4CCN(C2)[C@@H]13`, the Potency entry in experiment [5] and in [9] was “inactive” each time.
